# PubChem BioAssay (Tox21)
# Results filed as inconclusive are left out. Unmarked numbers belong to inactive results. Activity calls are given as the source filed them. Unless noted, calls follow the shape of the dose curve; as a rule, active = well fitted cell-killing curve with a large enough effect in the repeat runs (not every such curve was filed as active); inconclusive = weak or mixed curves, or effect the other way; inactive = no such curve, though single readings can be large or run the other way.
# Assay: qHTS assay to identify small molecule antagonists of the estrogen related receptor signaling pathway with the pleiotropic PPARgamma coactivator (PGC) from Tox21 10K library - cell viability counter screen (AID 1224840); also: nearly all actives have a fitted effect of over 40% in size
# Details: PGC/ERR reporter cells viability, CellTiter-Fluor, 17.5 h; series mostly up to 92.4 µM; viability change, negative = cytotoxic: at the top concentration
# Procedure, shortened: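 PGC/ERR cells, 2,000/well; 6 h pre-incubation 37 C/5% CO2; cpd in DMSO via pin tool; 17.5 h 37 C; CellTiter-Fluor, 30 min; fluorescence.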
# % is scaled to controls: 0 for no effect and ±100 for the full control effect.
row,SMILES,"viability change, negative = cytotoxic"
1,O=C(C1CCCCC1)N1CC(=O)N2CCCc3ccccc3C2C1 (configuration not stated),9.69% [at 42.5 µM]
2,Nc1cccc2c(=O)[nH][nH]c(=O)c12,-13.9%
3,CC(=O)Nc1ccccc1O,-3.21%
4,Oc1ccc(CCNCCCCCCNCCc2ccccc2)cc1O,0.0315% [at 42.5 µM]
5,COc1ccc(C(=O)Nc2ccccc2)cc1[N+](=O)[O-],-11.3%
6,CCCCCCC/C=C/C=O,12.7%
7,COC(=O)Cc1cccc2ccccc12,0.507%
8,CCCCOc1ccc(N)cc1,-7.49%
9,CC/C=C\CCO,0.86%
10,CC(C)C/C=C(\C=O)c1ccccc1,3.86%
11,CC(=O)Oc1cccc2c1C(=O)c1c(OC(C)=O)cc(C(=O)O)cc1C2=O,-27.3% [at 42.5 µM]
12,COc1ccc(/C=C/c2cc(OC)cc(=O)o2)cc1,-8.41% [at 42.5 µM]
13,Oc1ccc(Oc2ccccc2)cc1,-7.16%
14,O=C1c2ccccc2C(=O)C1c1ccc2ccccc2n1,-8.12% [at 42.5 µM]
15,CCCCCCCCCC(C)C=O (configuration not stated),1.29%
16,C=C[Si](OCC)(OCC)OCC,3.69%
17,CC(C)CC(C)(C)C,-13.6%
18,CCCC1CCOC(C)S1 (configuration not stated),6.14%
19,Clc1cc(Cl)c2c(c1)N=C1CCCCCN1C2,-12.9% [at 42.5 µM]
20,COC(=O)/C=C/C(C)=C\C=C\C(C)=C\C=C\C=C(C)\C=C\C=C(C)\C=C\C(=O)O,-20.5%
21,O=C1c2ccccc2C(=O)c2c1ccc(O)c2O,-12.4% [at 42.5 µM]
22,O=[N+]([O-])c1ccccc1CCO,-1.6%
23,CCCN(C1CCN(C(=O)C2CCNCC2)CC1)[C@@H]1CCc2ccc(OC)cc2C1,-16.6%
24,CC(C)(C)c1ccc(CCC=O)cc1,0.583%
25,Sc1nc(S)nc(S)n1,6.25% [at 42.5 µM]

# Assay: qHTS assay to identify small molecule antagonists of the estrogen related receptor signaling pathway with the pleiotropic PPARgamma coactivator (PGC) from Tox21 10K library (AID 1224841; call rule not given here; also: actives are mostly falling curves and most rising ones were filed inactive; nearly all actives have a fitted effect of over 50% in size; also: potency is read from the fitted curve at half-maximal effect)
# Details: PGC/ERR reporter cell line, ONE-Glo luciferase, 18 h; series mostly up to 92.4 µM; activity, negative = inhibition: at the top concentration
# Procedure, shortened: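 PGC/ERR cell line, 2,000 cells/well; 6 h pre-incubation 37 C/5% CO2; compounds (DMSO) pinned in; 18 h, 37 C; One-Glo, 30 min RT; luminescence.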
SMILES,"activity, negative = inhibition",Potency
Oc1ccc(CCNCCCCCCNCCc2ccccc2)cc1O,12.8% [at 42.5 µM],–
CCCCOc1ccc(N)cc1,22.9%,–
COC(=O)C(C)(C)C,-0.329%,–
CC(C)C/C=C(\C=O)c1ccccc1,-6%,–
Clc1cc(Cl)c2c(c1)N=C1CCCCCN1C2,12.9% [at 42.5 µM],–
O=C(N[C@@H](Cc1ccccc1)[C@@H](O)C(=O)N1C[C@@H](O)[C@@H](O)C1)c1cc2cc(Cl)ccc2[nH]1,–,54.5 µM (active)

# Assay: qHTS assay to identify small molecule agonists of the estrogen related receptor signaling pathway with the pleiotropic PPARgamma coactivator (PGC) from Tox21 10K library (AID 1224842; active = well fitted activation curve with a large enough effect in the repeat runs; also: nearly all actives have a fitted effect of over 15% in size; also: potency is read from the fitted curve at half-maximal effect)
# Details: PGC/ERR reporter cell line, luciferase ONE-Glo, 18 h; series mostly up to 92.4 µM; activation: at the top concentration
# Procedure, shortened: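 PGC/ERR reporter cell line, 2,000 cells per well, incubated 6 h at 37 C before 23 nL compound in DMSO was added. After 18 h at 37 C, One-Glo luminescence read following 30 min at room temperature.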
SMILES,activation,Potency
Nc1cccc2c(=O)[nH][nH]c(=O)c12,-23%,–
CC(=O)Nc1ccccc1O,0.555%,–
Oc1ccc(CCNCCCCCCNCCc2ccccc2)cc1O,3.49% [at 42.5 µM],–
O=c1[nH]nc(-c2ccc([N+](=O)[O-])o2)o1,-13.2%,–
CC/C=C\CCO,2.57%,–
COC(=O)C(C)(C)C,0.0922%,–
CC(C)C/C=C(\C=O)c1ccccc1,-1.98%,–
CC(=O)Oc1cccc2c1C(=O)c1c(OC(C)=O)cc(C(=O)O)cc1C2=O,-19.2% [at 42.5 µM],–
COc1ccc(/C=C/c2cc(OC)cc(=O)o2)cc1,–,7.88 µM (active)
CC(C)CC(C)(C)C,-15.4%,–
CC(C)(Cc1c[nH]c2ccccc12)NCC(O)COc1ccccc1C#N (configuration not stated),-9.93% [at 42.5 µM],–
O=Cc1ccc(Cl)c([N+](=O)[O-])c1,-19.6%,–
CCn1nc(Cc2ccccc2)cc1C1CCN(C[C@H]2C[C@H](N(C)[C@@H](C(=O)O)C(C)C)C[C@@H]2c2cccc(F)c2)CC1,-3.77%,–
CC1=CC(=C(c2ccc(N)cc2)c2ccc(N)cc2)C=CC1=N,-25.9% [at 8.39 µM],–
Clc1cc(Cl)c2c(c1)N=C1CCCCCN1C2,4.63% [at 42.5 µM],–
O=C(O)c1ccncc1,-11.1%,–
COC(=O)/C=C/C(C)=C\C=C\C(C)=C\C=C\C=C(C)\C=C\C=C(C)\C=C\C(=O)O,0.734%,–
NC(=O)c1ccccc1C(N)=O,-15.3%,–
CCCN(C1CCN(C(=O)C2CCNCC2)CC1)[C@@H]1CCc2ccc(OC)cc2C1,-9.39%,–
O=C(N[C@@H](Cc1ccccc1)[C@@H](O)C(=O)N1C[C@@H](O)[C@@H](O)C1)c1cc2cc(Cl)ccc2[nH]1,-20.4%,–
Sc1nc(S)nc(S)n1,0.214% [at 42.5 µM],–
